Among the data in ChEMBL document CHEMBL3988442, “University of Dundee, Small-Polar-MMV Screening Library” (2021) are Percent Effect values, retold here.

Holding throughout (parameters): scale not given: direction of the effect not stated beside the values
Experiment [1] deals with Protein translocase subunit SecA (Escherichia coli (strain K12)) (UniProt P10408). The experiment is described as follows: Assay to Identify E. coli SecA ATPase Inhibitors. In kind it is functional. Conditions: 30 µM.
Sequence of Protein translocase subunit SecA (Escherichia coli (strain K12)) (P10408 whole entry): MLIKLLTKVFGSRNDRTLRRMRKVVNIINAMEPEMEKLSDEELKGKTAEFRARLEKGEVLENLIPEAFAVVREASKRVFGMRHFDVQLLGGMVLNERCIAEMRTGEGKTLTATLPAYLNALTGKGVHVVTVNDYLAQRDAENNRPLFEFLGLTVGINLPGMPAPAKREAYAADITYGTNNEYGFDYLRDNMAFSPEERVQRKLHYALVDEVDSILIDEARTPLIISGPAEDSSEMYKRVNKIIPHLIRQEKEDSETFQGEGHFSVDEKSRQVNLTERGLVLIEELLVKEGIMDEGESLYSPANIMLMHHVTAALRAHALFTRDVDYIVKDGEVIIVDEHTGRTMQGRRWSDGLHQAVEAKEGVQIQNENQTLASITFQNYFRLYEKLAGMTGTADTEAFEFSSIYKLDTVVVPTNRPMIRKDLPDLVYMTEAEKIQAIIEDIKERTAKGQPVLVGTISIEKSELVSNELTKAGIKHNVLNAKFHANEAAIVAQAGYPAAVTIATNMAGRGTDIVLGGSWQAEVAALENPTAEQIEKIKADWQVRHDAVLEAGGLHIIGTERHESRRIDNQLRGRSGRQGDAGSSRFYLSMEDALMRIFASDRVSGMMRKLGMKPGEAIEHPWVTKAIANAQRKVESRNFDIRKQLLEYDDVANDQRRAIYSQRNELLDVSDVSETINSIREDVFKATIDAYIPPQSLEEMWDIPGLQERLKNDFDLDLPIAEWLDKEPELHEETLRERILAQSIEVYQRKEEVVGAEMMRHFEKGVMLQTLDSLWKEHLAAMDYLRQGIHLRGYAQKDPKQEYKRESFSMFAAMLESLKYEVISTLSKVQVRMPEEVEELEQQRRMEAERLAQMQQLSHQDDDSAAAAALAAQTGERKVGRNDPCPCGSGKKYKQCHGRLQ
In experiment [2] the target is T1, Ubiquitin-activating enzyme e1, putative (Leishmania donovani (strain BPK282A1)) (UniProt E9BSI1).
T1 sequence (whole entry): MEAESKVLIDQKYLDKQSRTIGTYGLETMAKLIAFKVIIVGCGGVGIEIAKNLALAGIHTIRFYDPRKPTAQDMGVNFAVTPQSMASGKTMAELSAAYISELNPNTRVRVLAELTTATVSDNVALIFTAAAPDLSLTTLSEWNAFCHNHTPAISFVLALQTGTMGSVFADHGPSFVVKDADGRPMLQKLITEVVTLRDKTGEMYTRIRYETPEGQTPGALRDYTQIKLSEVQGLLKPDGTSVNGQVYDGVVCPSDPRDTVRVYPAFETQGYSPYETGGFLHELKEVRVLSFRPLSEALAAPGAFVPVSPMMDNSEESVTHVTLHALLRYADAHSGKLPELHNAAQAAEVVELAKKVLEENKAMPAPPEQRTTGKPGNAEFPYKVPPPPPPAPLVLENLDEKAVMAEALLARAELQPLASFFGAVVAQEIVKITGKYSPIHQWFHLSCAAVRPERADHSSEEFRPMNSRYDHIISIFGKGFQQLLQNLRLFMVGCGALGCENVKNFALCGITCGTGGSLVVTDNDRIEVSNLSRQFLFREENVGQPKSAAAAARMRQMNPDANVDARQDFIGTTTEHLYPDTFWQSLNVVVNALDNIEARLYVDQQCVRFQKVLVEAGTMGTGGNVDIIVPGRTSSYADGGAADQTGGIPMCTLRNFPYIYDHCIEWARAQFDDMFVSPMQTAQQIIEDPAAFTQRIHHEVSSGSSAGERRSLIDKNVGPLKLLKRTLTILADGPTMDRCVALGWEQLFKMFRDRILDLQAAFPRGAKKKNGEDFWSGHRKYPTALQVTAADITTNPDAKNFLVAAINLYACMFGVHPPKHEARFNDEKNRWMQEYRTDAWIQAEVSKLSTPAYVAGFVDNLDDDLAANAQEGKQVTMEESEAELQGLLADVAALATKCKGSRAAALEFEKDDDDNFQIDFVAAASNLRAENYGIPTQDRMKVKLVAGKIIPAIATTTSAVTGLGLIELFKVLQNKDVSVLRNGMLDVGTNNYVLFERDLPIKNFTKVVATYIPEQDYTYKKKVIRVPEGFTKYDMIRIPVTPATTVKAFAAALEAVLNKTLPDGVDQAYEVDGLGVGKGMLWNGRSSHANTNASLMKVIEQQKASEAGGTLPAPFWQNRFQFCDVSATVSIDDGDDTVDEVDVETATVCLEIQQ
In words: Leishmania donovani Ubiquitin Activating Enzyme (LdE1). Format: functional. The conditions noted are these: 30 µM.

Experiment [3] has as its target AMP-activated protein kinase, AMPK (Homo sapiens) (UniProt P54646+O43741+P54619+Q9UGJ0+Q9Y478+Q13131+Q9UGI9). In words: AMP-dependent Kinase enzyme assay. An in vitro enzyme assay that detects ADP turnover that is directly proportional to AMPK activity. This uses naive AMPK that is activated during the assay with MK-8722. The conditions noted are these: 30 µM. Format: functional.

Experiment [4] deals with Sialic acid-binding Ig-like lectin 9 (Homo sapiens) (UniProt Q9Y336). In words: Hs-Siglec9 ALPHAscreen SOP 20170721. Conditions: 10 µM. (In general: In Alpha technology, singlet oxygen from a donor bead excites a nearby acceptor bead.)
Sequence of Sialic acid-binding Ig-like lectin 9 (Homo sapiens) (Q9Y336 whole entry): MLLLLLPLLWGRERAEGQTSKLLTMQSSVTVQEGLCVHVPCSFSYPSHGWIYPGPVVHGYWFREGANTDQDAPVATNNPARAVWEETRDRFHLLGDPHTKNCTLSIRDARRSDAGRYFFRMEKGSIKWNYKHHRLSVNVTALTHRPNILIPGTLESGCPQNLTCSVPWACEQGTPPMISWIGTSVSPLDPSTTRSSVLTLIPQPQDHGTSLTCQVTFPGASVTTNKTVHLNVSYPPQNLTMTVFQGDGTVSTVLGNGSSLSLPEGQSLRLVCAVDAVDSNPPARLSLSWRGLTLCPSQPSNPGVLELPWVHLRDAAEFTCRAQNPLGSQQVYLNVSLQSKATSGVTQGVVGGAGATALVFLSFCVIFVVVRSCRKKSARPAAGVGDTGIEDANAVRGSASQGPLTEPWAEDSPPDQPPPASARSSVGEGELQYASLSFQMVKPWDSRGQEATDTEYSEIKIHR
Experiment [5] deals with Trypanosoma cruzi. The experiment is described as follows: Trypanosoma cruzi phosphomannomutase and mannose-1-phosphate guanylyltransferase assay. The conditions noted are these: 10 µM. Format: functional.
The target in experiment [6] is T2, Arginase-2, mitochondrial (Homo sapiens) (UniProt P78540).
T2 sequence (whole entry): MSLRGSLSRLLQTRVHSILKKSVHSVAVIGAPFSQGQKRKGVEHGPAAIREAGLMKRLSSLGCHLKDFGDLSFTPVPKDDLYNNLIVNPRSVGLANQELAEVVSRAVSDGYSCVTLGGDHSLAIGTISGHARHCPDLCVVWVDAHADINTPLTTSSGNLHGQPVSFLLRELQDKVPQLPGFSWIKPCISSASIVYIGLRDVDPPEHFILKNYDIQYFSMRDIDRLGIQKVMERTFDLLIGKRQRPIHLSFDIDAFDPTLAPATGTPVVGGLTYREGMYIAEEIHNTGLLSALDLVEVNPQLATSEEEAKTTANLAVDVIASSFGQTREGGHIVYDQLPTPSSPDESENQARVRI
In words: in vitro enzyme assay to detect the production of urea directly proportional to the activity of Arginase II. Also: in the data most compounds retested in dose-response had high values. In kind it is functional. The conditions noted are these: 33.3 µM.

Experiment [7] deals with T3, Proteasome subunit beta (Trypanosoma cruzi) (UniProt O96673).
T3 sequence (whole entry): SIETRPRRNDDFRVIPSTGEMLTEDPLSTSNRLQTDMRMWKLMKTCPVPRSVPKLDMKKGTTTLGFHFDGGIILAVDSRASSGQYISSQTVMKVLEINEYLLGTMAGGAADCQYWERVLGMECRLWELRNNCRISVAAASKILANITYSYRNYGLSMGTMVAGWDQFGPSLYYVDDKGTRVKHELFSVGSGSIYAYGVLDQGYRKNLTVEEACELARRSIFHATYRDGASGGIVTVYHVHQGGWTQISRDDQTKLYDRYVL
The experiment is described as follows: Trypanosoma cruzi proteasome chymotrypsin-like activity (TcProtChymo) assay. Also: in the data most compounds retested in dose-response had high values. In kind it is functional. Conditions: 9.37 µM.

The species named for experiment [8] is Homo sapiens. In words: To identify inhibition of the IFN signalling (Jak-Stat) pathway via expression of an eGFP reporter gene under the control of an IFN-stimulated response element (ISRE) containing MxA promoter. In kind it is functional. The conditions noted are these: 30 µM. (In a reporter assay the amount or activity of a reporter protein is the signal.)

In experiment [9] the target is T4, Tyrosyl-tRNA synthetase, putative (Trypanosoma cruzi (strain CL Brener)) (UniProt Q4DSP6).
T4 sequence (whole entry): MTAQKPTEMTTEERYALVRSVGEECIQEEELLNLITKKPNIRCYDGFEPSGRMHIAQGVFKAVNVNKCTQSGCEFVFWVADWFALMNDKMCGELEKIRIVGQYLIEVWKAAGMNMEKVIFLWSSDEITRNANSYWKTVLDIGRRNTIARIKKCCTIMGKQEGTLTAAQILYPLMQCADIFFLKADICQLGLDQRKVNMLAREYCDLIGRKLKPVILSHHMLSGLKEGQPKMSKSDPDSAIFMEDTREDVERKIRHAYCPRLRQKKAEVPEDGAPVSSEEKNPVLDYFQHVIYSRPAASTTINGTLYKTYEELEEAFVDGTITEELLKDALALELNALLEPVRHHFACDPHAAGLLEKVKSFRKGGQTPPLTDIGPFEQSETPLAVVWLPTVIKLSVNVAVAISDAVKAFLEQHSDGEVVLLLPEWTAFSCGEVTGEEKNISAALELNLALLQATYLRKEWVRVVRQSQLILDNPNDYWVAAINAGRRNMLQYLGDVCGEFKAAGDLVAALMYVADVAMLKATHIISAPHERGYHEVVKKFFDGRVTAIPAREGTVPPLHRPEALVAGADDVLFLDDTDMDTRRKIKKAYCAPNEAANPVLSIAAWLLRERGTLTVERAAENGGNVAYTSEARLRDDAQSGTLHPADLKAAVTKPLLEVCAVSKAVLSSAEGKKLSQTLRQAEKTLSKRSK
The experiment is described as follows: Trypanosoma cruzi tyrosyl tRNA synthetase (TcYRS) _High Tyrosine SOP. Also: in the data most compounds retested in dose-response had high values. In kind it is functional. Conditions: 30 µM.

Experiment [10] concerns the target T4, Tyrosyl-tRNA synthetase, putative (Trypanosoma cruzi (strain CL Brener)). The experiment is described as follows: Trypanosoma cruzi tyrosyl tRNA synthetase (TcYRS) SOP. Format: functional. Conditions: 30 µM.
The target in experiment [11] is Chromo domain-containing protein 1 (Saccharomyces cerevisiae (strain ATCC 204508 / S288c) (Baker's yeast)) (UniProt P32657). The experiment is described as follows: ScCHD-1 Enzyme Inhibition Assay. Also: in the data most compounds retested in dose-response had high values. In kind it is functional. Conditions: 30 µM.
Sequence of Chromo domain-containing protein 1 (Saccharomyces cerevisiae (strain ATCC 204508 / S288c) (Baker's yeast)) (P32657 whole entry, the tested form may be a part): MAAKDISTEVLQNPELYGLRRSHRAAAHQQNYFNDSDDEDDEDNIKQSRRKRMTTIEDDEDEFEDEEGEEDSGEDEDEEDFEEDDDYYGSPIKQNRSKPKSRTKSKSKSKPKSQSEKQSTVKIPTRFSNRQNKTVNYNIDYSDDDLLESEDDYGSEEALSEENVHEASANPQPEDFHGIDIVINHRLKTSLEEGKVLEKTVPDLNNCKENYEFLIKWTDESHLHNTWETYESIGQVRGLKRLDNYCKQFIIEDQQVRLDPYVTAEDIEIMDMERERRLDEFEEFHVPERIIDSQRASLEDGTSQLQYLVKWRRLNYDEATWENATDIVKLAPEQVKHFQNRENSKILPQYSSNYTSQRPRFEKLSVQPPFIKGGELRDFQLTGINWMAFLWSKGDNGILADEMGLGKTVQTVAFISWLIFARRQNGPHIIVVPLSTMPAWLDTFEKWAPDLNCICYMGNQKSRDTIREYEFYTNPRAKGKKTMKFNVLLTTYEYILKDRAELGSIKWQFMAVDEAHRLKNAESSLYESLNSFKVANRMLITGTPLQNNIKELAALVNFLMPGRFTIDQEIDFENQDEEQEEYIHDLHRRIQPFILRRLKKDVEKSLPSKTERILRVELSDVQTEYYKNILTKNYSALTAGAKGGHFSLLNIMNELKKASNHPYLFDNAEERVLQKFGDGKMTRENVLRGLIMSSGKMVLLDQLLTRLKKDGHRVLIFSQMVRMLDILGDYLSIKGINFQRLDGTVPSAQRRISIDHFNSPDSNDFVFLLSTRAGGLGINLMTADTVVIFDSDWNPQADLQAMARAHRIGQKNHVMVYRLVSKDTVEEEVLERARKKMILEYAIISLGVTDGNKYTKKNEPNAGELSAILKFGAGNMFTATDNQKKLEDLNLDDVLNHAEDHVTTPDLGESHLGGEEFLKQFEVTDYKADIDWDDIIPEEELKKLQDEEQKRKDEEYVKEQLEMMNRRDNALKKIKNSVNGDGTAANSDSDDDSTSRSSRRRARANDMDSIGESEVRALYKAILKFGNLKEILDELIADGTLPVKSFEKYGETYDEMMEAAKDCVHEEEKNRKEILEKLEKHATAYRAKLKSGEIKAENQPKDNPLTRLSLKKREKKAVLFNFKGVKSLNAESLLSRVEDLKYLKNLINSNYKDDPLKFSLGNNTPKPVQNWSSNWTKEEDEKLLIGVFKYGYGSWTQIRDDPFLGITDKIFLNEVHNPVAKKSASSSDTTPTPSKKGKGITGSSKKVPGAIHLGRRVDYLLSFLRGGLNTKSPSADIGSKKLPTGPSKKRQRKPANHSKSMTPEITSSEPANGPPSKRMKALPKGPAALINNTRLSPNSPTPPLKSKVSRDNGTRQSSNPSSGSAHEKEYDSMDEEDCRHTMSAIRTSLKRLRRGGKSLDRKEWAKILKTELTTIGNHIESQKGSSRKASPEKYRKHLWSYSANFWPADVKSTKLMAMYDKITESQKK

For some of these results: Entries with a potency or affinity are not part of this list.

Turning to `Fc1cccnc1OC[C@@]12CCO[C@@H]1CCN(CC1CCOCC1)C2`, the Percent Effect in experiment [1] is -3.83%; in experiment [2], 8.11%; in [3], -6.9%; in [4], 22.7%; in experiment [5] it was 4.01%; in [6], -0.744%. In addition, the Percent Effect in [7] was 14.3%; in experiment [8] it was 12.2%; in [9], 6.45%; in experiment [10] it was 13.6%; in experiment [11], -9.09%.
Turning to `CCOC(=O)N1CCN(C(=O)CCn2ccc3c(OC)cccc32)CC1`, the Percent Effect in experiment [1] is -0.914%; in [2], 0%; in [3], -4.91%; in experiment [4] it was 2.66%; in experiment [5], -6.91%; in [6], -10.7%. Also, the Percent Effect in [7] was 15.8%; in experiment [8], 35%; in experiment [9] it was 2.13%; in experiment [10], -2.6%; in experiment [11], -1.25%.
For `Cc1ccc(C(C)NC(=O)Nc2ccccc2CN2CCOCC2)o1` (stereo unspecified), the Percent Effect in experiment [1] is -5.3%; in [2], 5.41%; in [3], -1.54%; in [4], 9.05%; in [5], -2.64%; in experiment [6], -5.21%. Further, the Percent Effect in experiment [7] is 9.19%; in experiment [8] it was -2.32%; in experiment [9] it was 7.53%; in experiment [10] it was 8.64%; in experiment [11] it was -0.483%.
`CC(=O)N1CC[C@@H]2CN(C(=O)c3ccco3)CCO[C@@H]2C1`: the Percent Effect is 0.266% in [1]; 13.3% in experiment [2]; 8.75% in experiment [3]; 0.752% in experiment [4]; -4.33% in experiment [5]; 6.29% in experiment [6]. The Percent Effect in [7] was 12.8%; in experiment [8] it was -9.46%; in [9], 3.19%; in experiment [10], 3.85%; in experiment [11], -2.25%.
Consider `Cc1nccc([C@H]2C[C@@H]3CCN(S(=O)(=O)N(C)C)C[C@H]3O2)n1`, for which the Percent Effect in experiment [1] was -2.42%; in experiment [2], 8.11%; in experiment [3], -3.13%; in experiment [4], 27.4%; in experiment [5], 5.18%; in experiment [6], 17.6%. Besides, the Percent Effect was 3.35% in experiment [7]; -26.1% in experiment [8]; 4.3% in experiment [9]; 16.1% in experiment [10]; -6.72% in experiment [11].
For the molecule `Cc1n[nH]c(C2CN(C(=O)Cn3ccccc3=O)CCO2)n1` (stereo unspecified), the Percent Effect was -8.02% in [1]; 1.27% in experiment [2]; 4.25% in [3]; 2.29% in experiment [4]; -1.13% in [5]; 2.37% in [6]. The Percent Effect in experiment [7] was 6.35%; in experiment [8], 1.57%; in experiment [9] it was 0%; in [10], 2.53%; in experiment [11], -9.48%.
Take `CC(C)Nc1ccc2nc(C3CCN(C(C)C)CC3)nn2c1`: the Percent Effect was -0.345% in [1]; 8.11% in experiment [2]; -95.9% in experiment [3]; -2.89% in experiment [4]; 3.91% in experiment [5]; 26.2% in experiment [6]. For the same molecule, the Percent Effect in experiment [7] is 8.54%; in [8] it was 7.24%; in experiment [9], 10.9%; in experiment [10], 8.54%; in experiment [11], -1.81%.
As for `CCc1nc(CC(=O)Nc2cnn(CC3CCCO3)c2)cs1` (stereo unspecified), the Percent Effect in experiment [1] was -2.62%; in [2], 8.11%; in experiment [3], -12.1%; in experiment [4], -2.05%; in experiment [5] it was -0.965%; in experiment [6], -1.43%. Further, the Percent Effect in [7] is 7.59%; in experiment [8], 0.276%; in experiment [9], -4.76%; in experiment [10], -2.44%; in [11], -1.6%.
Regarding `CN(C)[C@@H]1CCN(C(=O)NC2CCCC2)[C@H]1Cc1cnn(C)c1`, the Percent Effect was -4.9% in experiment [1]; 2.67% in experiment [2]; -90.2% in [3]; 5.44% in experiment [4]; -0.197% in experiment [5]; 2.1% in [6]. Besides, the Percent Effect in [7] is 7.84%; in experiment [8] it was -0.845%; in [9], 1.06%; in [10], -3.85%; in experiment [11] it was 1.31%.
Regarding `CC(NC1(CNC(=O)CC(C)(C)C)CCOCC1)c1ccccc1` (stereo unspecified), the Percent Effect was -5.63% in experiment [1]; 8.11% in experiment [2]; 1.15% in experiment [3]; 15.6% in experiment [4]; -0.684% in [5]; 4.22% in experiment [6]. Further, the Percent Effect in experiment [7] was 9.19%; in experiment [8], -9.78%; in experiment [9], 3.23%; in [10], 11.1%; in experiment [11] it was -2.98%.
With `Cc1ccccc1CSc1nc(N)cc(N2CCOC(C(N)=O)C2)n1` (stereo unspecified), the Percent Effect in [1] is -5.78%; in experiment [2], 2.7%; in experiment [3], -2.45%; in [4], -7.55%; in experiment [5], -4.4%; in experiment [6], 0.248%. Also, the Percent Effect in experiment [7] was 10%; in experiment [8], 22.4%; in [9], 6.45%; in [10] it was 11.1%; in experiment [11], -1.13%.
